FMDV Renilla: FMDV antiviral activity by Renilla signal; FMDV replicon cells, Renilla luciferase signal; Potency, µM (doses to about 57.5 µM), actives largely listed as inhibitors; actives 0.32% (n = 120,000); AID 1745857; also: nearly all actives have a fitted effect of over 55% in size
FMDV antiviral: shows antiviral activity against foot and mouth disease virus; FMDV antiviral cell assay, firefly luciferase signal; Potency, µM (top dose mostly 57.5 µM), most hits filed as inhibitors; actives 0.23% (n = 120,000); AID 1745856; also: nearly all actives have a fitted effect of over 60% in size
Large screens that a line does not name were inactive. Most compounds without a hit are left out; they make up all but 0.51% or so of the library. Calls follow the shape of the full dose curve.

O/N=C1\CCCc2c1nc(-c1ccc(F)cc1)n2O	none
CC(C)Cn1c(SCC(=O)c2ccc(C#N)cc2)nnc1-c1ccccc1	none
COc1cc(/C=N/O)ccc1OCc1c(Cl)cccc1Cl	none
O=C(O)C/C(=C/c1csc(-c2ccc(F)cc2)n1)c1nc2ccccc2s1	none
Cc1nc2sc3c(c2c2nc(C(=O)NCc4ccco4)nn12)CC(C)(C)OC3	none
Cc1ccc(-n2c(/C=C\c3ccc(F)c(F)c3)nc3ccccc3c2=O)c(C)c1	FMDV Renilla 3.5µM, FMDV antiviral 7.9µM
COc1ccc(NC(=O)c2sc(-c3ccco3)nc2-c2ccccc2)cc1OC	none
CC(C(=O)Nc1sc2c(c1C#N)CCCCC2)n1cnc2c1c(=O)n(C)c(=O)n2C (stereo not drawn)	FMDV Renilla 14µM, FMDV antiviral inconclusive
Cc1ccccc1CNc1ncnc2ccccc12	FMDV Renilla inconclusive, FMDV antiviral 11µM
Cc1ccc(OCC(=O)Nc2nnc(SCc3cc(=O)c4ccccc4[nH]3)s2)cc1	none
COc1ccc(-n2cnc3c2NC(=O)CC3c2cc(OC)c3c(c2OC)OCO3)cc1 (stereo not drawn)	none
CC(C)=CCC/C(C)=C/CNCC(O)CN1CCOCC1 (stereo not drawn)	none
COc1cc(CN(C(=O)COc2ccc(C)cc2)c2ccccn2)cc(OC)c1OC	none
COc1cc(CN2CCc3nc(N4CCN(c5ncccn5)CC4)ncc3C2)cc(OC)c1OC	FMDV Renilla 7.1µM, FMDV antiviral inconclusive
COc1cc(OC)cc(-c2cc3nc(C)c(CCC(=O)Nc4ccccc4OC)c(C)n3n2)c1	FMDV antiviral 3.2µM
Cc1ccc(-c2ccc(C=O)o2)cc1	none
COC(=O)C1(NC(=O)c2cc(Cl)ccc2Cl)CCCCCC1	none
CCn1c(NCc2ccccc2)nc2c1c(=O)n(C)c(=O)n2C	none
CCOC(=O)Cc1ccc(NC(=O)n2ncc3c(C)cccc32)cc1	FMDV antiviral inconclusive
O=S(=O)(c1ccccc1)c1nc(-c2cccs2)oc1N1CCCCC1	none
CC1OC(OC2C(O)CC(OC3C(O)CC(OC4CCC5(C)C(CC[C@@H]6[C@@H]5CCC5(C)C(C7=CC(=O)OC7)CCC65O)C4)OC3C)OC2C)CC(O)C1O (stereo partly drawn)	FMDV Renilla 0.56µM, FMDV antiviral 0.25µM
CCC(C)S(=O)(=O)c1oc(-c2cccs2)nc1S(=O)(=O)c1ccccc1 (stereo not drawn)	FMDV antiviral 32µM
Cc1cccc(CNc2ncc(C(N)=O)cc2Cl)n1	none
COc1ccc(CCNc2nccn(-c3ccc(C)c(C)c3)c2=O)cc1OC	FMDV Renilla 7.9µM, FMDV antiviral inconclusive
COc1ccc2c(c1)O/C(=C\c1ccc(OS(C)(=O)=O)cc1)C2=O	none
CCOc1ccc2nc(SCC(=O)N(Cc3ccccc3)C3CCS(=O)(=O)C3)[nH]c2c1 (stereo not drawn)	none
CCOc1ccc(C(=O)Nc2ccc3nc(SCC(=O)N(C)c4ccccc4)sc3c2)cc1	FMDV Renilla inconclusive, FMDV antiviral 7.9µM
Cc1cc(N2CCCCC2)nc(Nc2ccc(NC(=O)Cc3ccccc3)cc2)n1	FMDV Renilla 13µM, FMDV antiviral 14µM
CNC(=O)CN1c2ccc(Br)cc2-c2ccccc2S1(=O)=O	none
Cc1ccc(F)cc1S(=O)(=O)N(Cc1cc(CN2CCOCC2)cs1)c1ccc(F)cc1	none
Cc1ccccc1CC(=O)Nc1cccc2ncccc12	none
CC(C)S(=O)(=O)c1oc(-c2ccc(F)cc2)nc1S(=O)(=O)c1ccccc1	FMDV antiviral inconclusive
CC(NCc1ccc(C(C)(C)C)cc1)c1ccc(S(C)(=O)=O)cc1 (stereo not drawn)	none
CCN(CC)c1cc(C)nc(Nc2ccc(NS(=O)(=O)c3cc(C(C)(C)C)ccc3OC)cc2)n1	FMDV antiviral inconclusive
Cn1c(COc2cc(Cl)ccc2Cl)n[nH]c1=S	none
CCCn1c(NCc2ccc(C)cc2)nc2c1c(=O)n(C)c(=O)n2C	FMDV Renilla 28µM, FMDV antiviral inconclusive
COc1ccc2c(c1)c(C(C)=O)c(C)n2CCc1ccccc1	FMDV Renilla 11µM, FMDV antiviral inconclusive
C=CCNc1oc(-c2ccc(COc3ccc(C)cc3)o2)nc1C#N	none
CCC1c2ccsc2CCN1C(=O)C1CCN(S(=O)(=O)c2ccc(C(C)C)cc2)CC1 (stereo not drawn)	FMDV antiviral inconclusive
COC1C(O)CC(OC2C(O)CC(OC3C(O)CC(OC4CCC5(C)C(CCC6[C@@H]5CC(O)C5(C)C(C7=CC(=O)OC7)CCC65O)C4)OC3C)OC2C)OC1C (stereo partly drawn)	FMDV Renilla 0.5µM, FMDV antiviral inconclusive
Cc1ccc2nc(C)cc(C(=O)O)c2c1	none
CCc1nn2c(=O)cc(CNc3ccc4c(c3)OCCCO4)nc2s1	FMDV antiviral 4.5µM
Cc1ccc(NC(=O)COC(=O)c2ccc3ccccc3n2)c(C)c1	FMDV Renilla 22µM, FMDV antiviral inconclusive
Cc1cccc(N2CCN(c3ncnc4c3nc3n4CCCCC3)CC2C)c1 (stereo not drawn)	FMDV Renilla 2.5µM, FMDV antiviral 2.8µM
O=C(c1cc2c(Cl)nc3ccccc3c2s1)N1CCCCC1	none
COc1ccccc1NC(=O)c1ccc(-c2nc(COc3ccc(C)cc3)c(C)o2)cc1	FMDV Renilla 25µM, FMDV antiviral inconclusive
COc1cc(CN(C(=O)c2cccc(Cl)c2)c2ccccn2)cc(OC)c1OC	FMDV antiviral inconclusive
CCOc1ccc(CN(CC)Cc2cc(=O)oc3ccc(OC)cc23)cc1	FMDV Renilla 25µM, FMDV antiviral inconclusive
O=C(COC(=O)c1ccccc1-c1ccc(C(F)(F)F)cc1)c1ccc([N+](=O)[O-])cc1	none
COc1ccccc1OC(C)C(=O)Nc1ccc(OC)c2ncccc12 (stereo not drawn)	none
CCC(=O)Nc1cccc(C(=O)Nc2nnc(C3CC(=O)N(c4ccc(C)c(C)c4)C3)s2)c1 (stereo not drawn)	none
CC1CCc2c(c(-c3cccc(O)c3)nc3ccc4ccccc4c23)C1 (stereo not drawn)	none
O=C1CN=C(c2ccccc2Cl)c2cc(Cl)ccc2N1Cc1cccc(Cl)c1	FMDV Renilla 32µM, FMDV antiviral 25µM
CCc1ccccc1NC(=O)C1CCCN(c2cnc3ccccc3n2)C1 (stereo not drawn)	none
CC(=O)c1ccc(Oc2nc(C)nc3c2oc2ccccc23)cc1	FMDV Renilla 2.8µM, FMDV antiviral inconclusive
O=c1c2c(-c3ccc(Br)cc3)csc2ncn1-c1ccccc1	none
CCC(=O)Nc1nnc(SCc2cc(=O)c3cc(C)ccc3[nH]2)s1	none
CC(C)c1ccc(C(=O)COC(=O)c2ccc(N3CCOCC3)nc2)cc1	none
Cc1ccc(S(=O)(=O)CCC(=O)N2CCN(c3nc4c(C)c(Cl)ccc4s3)CC2)cc1	none
COc1ccc(OC)c(NC(=O)c2ccc(-c3nc(COc4ccccc4)c(C)o3)cc2)c1	none
CCC(CC)C(=O)Nc1nnc(SCc2cc(=O)c3ccccc3[nH]2)s1	FMDV Renilla 8.9µM, FMDV antiviral 13µM
COc1ccc(CNC(=O)c2nc(S(=O)(=O)Cc3ccccc3)ncc2Cl)cc1	FMDV antiviral 22µM
COc1ccc(N/C=C/C(=O)c2ccc(C(C)C)cc2)cc1Cl	none
CCCCOc1ccc(CNC(=O)c2cc3n(n2)CCCN(Cc2ccc(C)cc2)C3=O)cc1	FMDV antiviral 14µM
Cc1cc(N2CCOCC2)nc(Nc2ccc(NC(=O)CCc3ccccc3)cc2)n1	FMDV Renilla 4µM, FMDV antiviral 5µM
COc1ccc(-n2c(=O)c(C#N)cc3c(=O)n4cccc(C)c4nc32)cc1	none
C=CCNC(=S)NCCCOC	none
Cc1ccccc1-n1c(/C=C/c2ccc(O)cc2)nc2ccccc2c1=O	FMDV Renilla inconclusive
Cc1ccc(OCC(O)Cn2c(N)nc3c2c(=O)n(C)c(=O)n3C)cc1 (stereo not drawn)	none
COc1ccc(/C=C(/C#N)c2nc3ccccc3[nH]2)cc1	none
Cc1cc(C(=O)Cn2c(Cl)nc3c2c(=O)n(C)c(=O)n3C)c(C)n1CC(F)(F)F	FMDV Renilla 16µM, FMDV antiviral 22µM
Cc1ccc(OCC(=O)NCc2nncn2C)c(C)c1	none
